Measurements published in PubChem BioAssay (NCI).
Compounds without any hit were thinned out: in the full panel of roughly 83,000, 20% have a hit.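 In brief: 96-well plates, 48 h treatment, single concentration, percent growth endpoint.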 The source made the active and inactive calls. The calls were made as follows: active = growth percent below 10; inactive = the rest.

Experiments:
Test in all cases: NCI-60 one-dose screen, 48 h (100 = growth as untreated, 0 = no growth, -100 = all killed)
Conditions in all cases: 10 µM unless noted
T-47D breast = system: T-47D breast
BT-549 breast = system: BT-549 breast
MDA-MB-435 melanoma = system: MDA-MB-435 melanoma
SW-620 colon = system: SW-620 colon
MCF7 breast = system: MCF7 breast
HCT-116 colon = system: HCT-116 colon
HCC-2998 colon = system: HCC-2998 colon
KM12 colon = system: KM12 colon

Measured: growth

Cc1cc(O)cc(-c2nn(C)cc2-c2cc(N3CCOCC3)nc(-c3cccnc3)n2)c1
inactive: T-47D breast 28.8% | BT-549 breast 36.3% | SW-620 colon 38.4% | MCF7 breast 14.9% | HCT-116 colon 17.3% | HCC-2998 colon 63% | KM12 colon 28.9%
active: MDA-MB-435 melanoma 3.68%

CN1CC(c2ccc(Br)cc2)C(C(=O)c2ccc(Br)cc2)C12C(=O)Nc1ccccc12 (stereo unspecified)
inactive: T-47D breast 49.5% | BT-549 breast 100% | MDA-MB-435 melanoma 78.9% | SW-620 colon 72% | MCF7 breast 62.4% | HCT-116 colon 39.7% | HCC-2998 colon 84.5% | KM12 colon 75%

CC(=O)O[C@H]1CC[C@]2(C)[C@H]3CC=C4[C@@H]5CC(C)(C)CC[C@]5(C(=O)N5CCN(CCC#N)CC5)CC[C@@]4(C)[C@]3(C)CC[C@H]2C1(C)C
inactive: T-47D breast 29% | BT-549 breast 40.9% | MDA-MB-435 melanoma 31.5% | SW-620 colon 19.4% | MCF7 breast 11.6% | HCC-2998 colon 47.7% | KM12 colon 28.6%
active: HCT-116 colon -2.33%

OC1CSSC1Cn1cnc2c(Nc3ccc(OCc4cccc(F)c4)c(Cl)c3)ncnc21 (stereo unspecified)
inactive: T-47D breast 19.8% | BT-549 breast 52.9%
active: MDA-MB-435 melanoma -77.1% | SW-620 colon -20.3% | MCF7 breast -60.1% | HCT-116 colon -33.1% | HCC-2998 colon -81.7% | KM12 colon -60.3%

COc1cc(Cc2cc(-c3ccccc3)nn(Cc3ccccc3)c2=O)cc(OC)c1OC
inactive: BT-549 breast 53.8% | MDA-MB-435 melanoma 44.9% | SW-620 colon 50.1% | MCF7 breast 24.5% | HCT-116 colon 23.3% | HCC-2998 colon 64.2% | KM12 colon 32.9%
active: T-47D breast 6.19%

COc1ccc(-c2cn(Cc3cc4ccccc4s3)nn2)cc1OCCN1CCCCC1
inactive: T-47D breast 85.1% | BT-549 breast 74.8% | MDA-MB-435 melanoma 69.6% | SW-620 colon 90.9% | MCF7 breast 60.6% | HCT-116 colon 75.9% | HCC-2998 colon 57.4% | KM12 colon 87%

Nc1cc(Br)cc2c1[nH]c(=O)c1ccccc12
inactive: T-47D breast 79.6% | BT-549 breast 86.9% | MDA-MB-435 melanoma 113% | SW-620 colon 94.7% | MCF7 breast 53.2% | HCT-116 colon 96.8% | HCC-2998 colon 104% | KM12 colon 104%

O=C1/C(=C/c2ccccn2)SC(=S)N1N1CCOCC1
inactive: T-47D breast 99.4% | BT-549 breast 99.9% | MDA-MB-435 melanoma 103% | SW-620 colon 97.6% | MCF7 breast 87.4% | HCT-116 colon 104% | HCC-2998 colon 97.7% | KM12 colon 103%

COc1ccc(-c2nc3ccc(C)cc3c3c2c(=O)n(C)c(=O)n3C)cc1OC
inactive: T-47D breast 106% | BT-549 breast 120% | MDA-MB-435 melanoma 90% | SW-620 colon 103% | MCF7 breast 97.7% | HCT-116 colon 105% | HCC-2998 colon 98.2% | KM12 colon 116%

CC1(C)N=C(N)N=C(N)N1c1cc(Cl)ccc1Cl
inactive: T-47D breast 95.2% | BT-549 breast 85.2% | MDA-MB-435 melanoma 108% | SW-620 colon 42.2% | MCF7 breast 65.7% | HCT-116 colon 36.8% | HCC-2998 colon 94.8% | KM12 colon 94%

COC12C=C/C(=C(/C(=O)OCCSc3ccnn3C)C(=O)CCCCCCCCC3(OC)C=C/C(=C(/C(=O)OCCSc4ccnn4C)C(=O)CCCCCCCC1)O3)O2
inactive: T-47D breast 33.2% | SW-620 colon 18.5% | MCF7 breast 14.7%
active: BT-549 breast -22.7% | MDA-MB-435 melanoma -3.93% | HCT-116 colon -38.5% | HCC-2998 colon -86.1% | KM12 colon -57.6%

COc1cc2ncnc(Nc3ccc(F)c(Cl)c3)c2cc1OCC(=O)N1CCOCC1
inactive: T-47D breast 53.5% | BT-549 breast 98.5% | MDA-MB-435 melanoma 102% | SW-620 colon 102% | MCF7 breast 83.9% | HCT-116 colon 84% | HCC-2998 colon 94.3% | KM12 colon 94.4%

C#CCOc1cccc(Nc2ncnc3cc(NC(=O)CCl)ccc23)c1
active: T-47D breast -48.9% | BT-549 breast -55.4% | MDA-MB-435 melanoma -75.2% | SW-620 colon -49.7% | MCF7 breast -15.9% | HCT-116 colon -61.1% | HCC-2998 colon -67.2% | KM12 colon -69.5%

Oc1nc(NCc2ccccc2)sc1/C=C1\C=Nc2ncccc21
inactive: T-47D breast 63.6% | BT-549 breast 42.7% | MDA-MB-435 melanoma 74.2% | SW-620 colon 44.5% | MCF7 breast 42% | HCT-116 colon 24.3% | HCC-2998 colon 102% | KM12 colon 55%

COc1cc(/C=C/c2cn[nH]c2-c2ccc(C)cc2)cc(OC)c1OC
active: MDA-MB-435 melanoma -16.2%
inactive: T-47D breast 22.2% | BT-549 breast 32.9% | SW-620 colon 19.7% | MCF7 breast 13.1% | HCT-116 colon 11.7% | HCC-2998 colon 78.8% | KM12 colon 29.9%

NS(=O)(=O)c1ccc(C(=O)NN2C(=O)c3ccccc3C2=O)cc1
inactive: T-47D breast 98.4% | BT-549 breast 109% | MDA-MB-435 melanoma 103% | SW-620 colon 104% | MCF7 breast 96.1% | HCT-116 colon 110% | HCC-2998 colon 108% | KM12 colon 102%

CC(C)NS(=O)(=O)/N=C1\NC(=O)NC1=C(Cl)Cl
inactive: T-47D breast 79.7% | BT-549 breast 104% | MDA-MB-435 melanoma 94.3% | SW-620 colon 103% | MCF7 breast 82.7% | HCT-116 colon 102% | HCC-2998 colon 110% | KM12 colon 85.4%

COc1ccc(-c2cc(C(=O)N3N=C(c4ccc(N)cc4)CC3c3ccc(Cl)cc3)c3ccccc3n2)cc1 (stereo unspecified)
inactive: T-47D breast 47.4% | SW-620 colon 29.2% | MCF7 breast 13.9% | HCT-116 colon 15.6% | HCC-2998 colon 21.5% | KM12 colon 20.7%
active: BT-549 breast 8.43% | MDA-MB-435 melanoma -12.9%

COc1ccc(C(=O)C/C(=C\c2ccc(O)c(OC)c2)C(=O)NN)cc1
active: MDA-MB-435 melanoma 9.68%
inactive: T-47D breast 66.9% | BT-549 breast 63.7% | SW-620 colon 84.1% | MCF7 breast 47.9% | HCT-116 colon 72.2% | HCC-2998 colon 104% | KM12 colon 73.2%

Cn1cc(-c2csc(-c3cn(CCCN4CCOCC4)c4ccc(F)cc34)n2)c2cccnc21
inactive: T-47D breast 41.1% | BT-549 breast 71.6% | MDA-MB-435 melanoma 65.3% | SW-620 colon 61% | MCF7 breast 34.1% | HCT-116 colon 72.3% | HCC-2998 colon 65.4% | KM12 colon 34.3%

Cc1c(O)cc(-c2cnc(N/N=C/c3ccccc3)s2)c(O)c1C
inactive: T-47D breast 29.7% | BT-549 breast 72.8% | MDA-MB-435 melanoma 95.5% | SW-620 colon 113% | MCF7 breast 72.3% | HCT-116 colon 96.2% | HCC-2998 colon 131% | KM12 colon 90.7%

c1ccc(-c2c(-c3ccccc3)[n+](Cc3ccc4ccccc4c3)cn2Cc2ccc3ccccc3c2)cc1
active: T-47D breast -74.3% | BT-549 breast -82% | MDA-MB-435 melanoma -91.3% | SW-620 colon -79.8% | MCF7 breast -83.8% | HCT-116 colon -87.5% | HCC-2998 colon -93.3% | KM12 colon -80.2%

Cc1nc2sc(C(=O)Nc3cccc(Cl)c3C)c(N)c2cc1C(=O)/C=C/c1ccccc1
inactive: T-47D breast 21.2%
active: BT-549 breast -35.7% | MDA-MB-435 melanoma -26.3% | SW-620 colon -21.8% | MCF7 breast 3% | HCT-116 colon -35.6% | HCC-2998 colon -83.2% | KM12 colon -16.7%

CNC(=O)c1cc(Oc2ccc3c(c2)sc2nc(-c4cc(C(F)(F)F)cc(C(F)(F)F)c4)cn23)ccn1
inactive: T-47D breast 30.6% | BT-549 breast 52.9% | MDA-MB-435 melanoma 60.8% | SW-620 colon 64.9% | MCF7 breast 51.1% | HCT-116 colon 36.3% | HCC-2998 colon 74.3% | KM12 colon 69.5%

CN(C)CCCn1c2c(c3cnccc3c1=O)C(=O)c1ccccc1-2
active: T-47D breast -5.32% | BT-549 breast 6.92% | MDA-MB-435 melanoma 3.83% | SW-620 colon -6.01% | MCF7 breast -3.97% | HCT-116 colon -12.6% | HCC-2998 colon 3.98% | KM12 colon 3.16%

Cc1nn(-c2ccc([N+](=O)[O-])cc2)c2ncnc(N/N=C/c3ccccc3O)c12
inactive: T-47D breast 11.6% | BT-549 breast 30.6% | MDA-MB-435 melanoma 26.5% | SW-620 colon 25.1% | MCF7 breast 11.9% | HCT-116 colon 18.1% | HCC-2998 colon 40.4% | KM12 colon 22.3%

CC1(/C=C/c2ccc(-c3ccccc3)cc2)CCn2cnc3ncnc(c32)N1O (stereo unspecified)
inactive: T-47D breast 37.8% | BT-549 breast 17% | MDA-MB-435 melanoma 28.4% | SW-620 colon 28.2% | HCT-116 colon 20.2% | HCC-2998 colon 32.3% | KM12 colon 26%
active: MCF7 breast 8.15%

COc1cc(/C=C/C(=O)N2CCN(C(=O)c3cc(OC)c(OC)c(OC)c3)CC2)ccc1OCCCOc1cc2c(cc1OC)C(=O)N1CCC[C@H]1C=N2
active: T-47D breast 7.16% | BT-549 breast -55.9% | MDA-MB-435 melanoma -66.4% | SW-620 colon 4.48% | MCF7 breast 7.86% | HCT-116 colon 7.83% | HCC-2998 colon -39% | KM12 colon -19.5%

Cc1cc(N2CCN(CC(=O)Nc3ccc4c(ccn4Cc4ccccc4)c3)CC2)nc(N2CCOCC2)n1
inactive: T-47D breast 59.6% | BT-549 breast 81.5% | MDA-MB-435 melanoma 92.9% | SW-620 colon 95% | MCF7 breast 79.8% | HCT-116 colon 72.5% | HCC-2998 colon 119% | KM12 colon 91.3%

O=C(/C=C/c1cccc(Oc2ccccc2)c1)c1ccc(Nc2nc(Nc3ccc(F)cc3)nc(Nc3ccc(Cl)cc3)n2)cc1
inactive: T-47D breast 95.4% | BT-549 breast 104% | MDA-MB-435 melanoma 112% | SW-620 colon 104% | MCF7 breast 89.6% | HCT-116 colon 95.1% | HCC-2998 colon 67.1% | KM12 colon 105%

Cc1ccc(C)c2c1sc1nc(N3CCOCC3)c(C#N)c(=O)n12
inactive: T-47D breast 73.4% | BT-549 breast 90.9% | MDA-MB-435 melanoma 118% | SW-620 colon 105% | MCF7 breast 51.5% | HCT-116 colon 88.6% | HCC-2998 colon 109% | KM12 colon 63.1%

Cc1cc(O)c(=O)cc2c1C[C@H]1CC(C)(C)/C=C/C[C@]3(C)Oc4cc(=O)c(O)cc(C)c4C[C@H]3C[C@H](O)[C@@]1(C)O2
active: T-47D breast 2.08% | BT-549 breast 1.38% | MCF7 breast 2.97% | HCT-116 colon 8.37%
inactive: MDA-MB-435 melanoma 18.1% | SW-620 colon 13.8% | HCC-2998 colon 32.4% | KM12 colon 16.1%
